# According to publication PMC11006913:
# Substitutions are numbered along the chain they refer to.
# Key:
# Assay in all cases: PBM; 200 nM protein, PBS
# Conditions in all cases: dsDNA, one strand shown
# HOXB6 = HOXB6 (Homo sapiens, UniProt P17509 132-218)
# NKX2-6 [1] = target: T1, NKX2-6 (Homo sapiens, UniProt A6NCS4 118-204, R150C)
# T1 sequence: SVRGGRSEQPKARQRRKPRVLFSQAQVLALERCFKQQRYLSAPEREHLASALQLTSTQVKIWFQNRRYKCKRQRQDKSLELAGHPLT
# HOXC9 [2] = target: HOXC9 (Homo sapiens, UniProt P31274 178-260)
# MSX2 [3] = target: MSX2 (Homo sapiens, UniProt P35548 130-214)
# HOXC9 [4] = target: HOXC9 (Homo sapiens, UniProt P31274 178-260, R222W)
# MSX2 [5] = target: MSX2 (Homo sapiens, UniProt P35548 130-214, F161Y)
# NKX2-6 [6] = target: T2, NKX2-6 (Homo sapiens, UniProt A6NCS4 118-204)
# T2 sequence: T1 sequence with C33R
# NKX2-6 [7] = target: T3, NKX2-6 (Homo sapiens, UniProt A6NCS4 118-204, F151L)
# T3 sequence: T1 sequence with C33R, F34L
# MSX2 [8] = target: MSX2 (Homo sapiens, UniProt P35548 130-214, R199I)
# NKX3-2 [9] = target: NKX3-2 (Homo sapiens, UniProt P78367 192-278, P234S)
# NKX3-2 [10] = target: NKX3-2 (Homo sapiens, UniProt P78367 192-278)
# PROP1 [11] = target: PROP1 (Homo sapiens, UniProt O75360 56-141)
# HOXA4 = HOXA4 (Homo sapiens, UniProt Q00056 201-287)
# CRX = CRX (Homo sapiens, UniProt O43186 26-111, E42D)
# PROP1 [12] = target: PROP1 (Homo sapiens, UniProt O75360 56-141, R99H)
# PROP1 [13] = target: PROP1 (Homo sapiens, UniProt O75360 56-141, F88S)
# PROP1 (Homo sapiens, UniProt O75360 56-141, F88S), sequence (O75360 56-141 F88S): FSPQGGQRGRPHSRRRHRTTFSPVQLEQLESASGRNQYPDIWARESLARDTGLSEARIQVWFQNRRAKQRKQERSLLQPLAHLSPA
# NKX3-2 (Homo sapiens, UniProt P78367 192-278, P234S), sequence (P78367 192-278 P234S): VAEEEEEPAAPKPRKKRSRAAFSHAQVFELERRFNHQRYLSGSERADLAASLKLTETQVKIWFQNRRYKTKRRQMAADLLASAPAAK
# PROP1 (Homo sapiens, UniProt O75360 56-141), sequence (O75360 56-141): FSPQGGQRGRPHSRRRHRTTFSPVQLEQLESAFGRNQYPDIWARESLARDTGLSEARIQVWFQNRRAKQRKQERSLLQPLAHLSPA
# NKX3-2 (Homo sapiens, UniProt P78367 192-278), sequence (P78367 192-278): as the sequence (P78367 192-278 P234S) above, with S43P counted along it
# HOXC9 (Homo sapiens, UniProt P31274 178-260), sequence (P31274 178-260): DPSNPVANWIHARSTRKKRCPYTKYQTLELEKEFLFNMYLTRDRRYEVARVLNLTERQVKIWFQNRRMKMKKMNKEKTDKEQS
# HOXC9 (Homo sapiens, UniProt P31274 178-260, R222W), sequence (P31274 178-260 R222W): as the sequence (P31274 178-260) above, with R45W counted along it
# PROP1 (Homo sapiens, UniProt O75360 56-141, R99H), sequence (O75360 56-141 R99H): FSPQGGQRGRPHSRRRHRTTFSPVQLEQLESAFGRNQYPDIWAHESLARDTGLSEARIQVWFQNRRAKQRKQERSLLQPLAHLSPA
# HOXB6, sequence (P17509 132-218): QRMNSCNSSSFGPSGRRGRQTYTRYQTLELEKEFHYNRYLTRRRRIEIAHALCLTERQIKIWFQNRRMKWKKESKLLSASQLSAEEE
# MSX2 (Homo sapiens, UniProt P35548 130-214, R199I), sequence (P35548 130-214 R199I): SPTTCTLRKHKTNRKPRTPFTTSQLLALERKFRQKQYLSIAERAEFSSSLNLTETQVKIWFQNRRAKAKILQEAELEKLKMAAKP
# CRX, sequence (O43186 26-111 E42D): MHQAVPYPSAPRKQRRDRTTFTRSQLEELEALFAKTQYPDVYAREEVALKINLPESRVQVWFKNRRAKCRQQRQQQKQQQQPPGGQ
# MSX2 (Homo sapiens, UniProt P35548 130-214, F161Y), sequence (P35548 130-214 F161Y): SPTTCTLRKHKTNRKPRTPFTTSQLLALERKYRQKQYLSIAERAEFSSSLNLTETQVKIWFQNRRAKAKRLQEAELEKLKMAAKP
# MSX2 (Homo sapiens, UniProt P35548 130-214), sequence (P35548 130-214): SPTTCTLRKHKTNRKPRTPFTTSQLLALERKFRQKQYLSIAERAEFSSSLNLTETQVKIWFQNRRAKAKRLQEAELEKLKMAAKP
# HOXA4, sequence (Q00056 201-287): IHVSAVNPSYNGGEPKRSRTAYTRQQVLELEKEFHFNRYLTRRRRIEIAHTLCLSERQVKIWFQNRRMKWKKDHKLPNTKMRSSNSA
sequence,measurement,setting,value
AATACCAT,binding signal,HOXB6,"10.3 upbm affinity estimate (log intensity, higher = more binding, comparable within an allelic series)"
ACCTCCCC,binding signal,NKX2-6 [1],"9.56 upbm affinity estimate (log intensity, higher = more binding, comparable within an allelic series)"
CGGTTAGC,binding signal,NKX2-6 [1],"9.51 upbm affinity estimate (log intensity, higher = more binding, comparable within an allelic series)"
CAGACGCC,binding signal,NKX2-6 [1],"9.62 upbm affinity estimate (log intensity, higher = more binding, comparable within an allelic series)"
GACCTGGC,binding signal,NKX2-6 [1],"9.43 upbm affinity estimate (log intensity, higher = more binding, comparable within an allelic series)"
CCCAGGGG,binding signal,NKX2-6 [1],"9.24 upbm affinity estimate (log intensity, higher = more binding, comparable within an allelic series)"
ATCACCCG,binding signal,NKX2-6 [1],"9.63 upbm affinity estimate (log intensity, higher = more binding, comparable within an allelic series)"
ACAGCGGG,binding signal,NKX2-6 [1],"9.46 upbm affinity estimate (log intensity, higher = more binding, comparable within an allelic series)"
CGGACGGC,binding signal,NKX2-6 [1],"9.24 upbm affinity estimate (log intensity, higher = more binding, comparable within an allelic series)"
CACTCTCA,binding signal,NKX2-6 [1],"10.9 upbm affinity estimate (log intensity, higher = more binding, comparable within an allelic series)"
AAGCCACG,binding signal,NKX2-6 [1],"9.49 upbm affinity estimate (log intensity, higher = more binding, comparable within an allelic series)"
GACGCCCC,binding signal,NKX2-6 [1],"9.56 upbm affinity estimate (log intensity, higher = more binding, comparable within an allelic series)"
CAAAGTGC,binding signal,NKX2-6 [1],"11 upbm affinity estimate (log intensity, higher = more binding, comparable within an allelic series)"
CCGGACCC,binding signal,NKX2-6 [1],"9.31 upbm affinity estimate (log intensity, higher = more binding, comparable within an allelic series)"
TACAAGTA,binding signal,NKX2-6 [1],"11.3 upbm affinity estimate (log intensity, higher = more binding, comparable within an allelic series)"
ATACTTGG,binding signal,NKX2-6 [1],"10.8 upbm affinity estimate (log intensity, higher = more binding, comparable within an allelic series)"
CGCGGGCA,binding signal,NKX2-6 [1],"9.67 upbm affinity estimate (log intensity, higher = more binding, comparable within an allelic series)"
CCCGCAGC,binding signal,NKX2-6 [1],"9.3 upbm affinity estimate (log intensity, higher = more binding, comparable within an allelic series)"
GCGGACCA,binding signal,NKX2-6 [1],"9.48 upbm affinity estimate (log intensity, higher = more binding, comparable within an allelic series)"
CAAGAGGG,binding signal,NKX2-6 [1],"10.9 upbm affinity estimate (log intensity, higher = more binding, comparable within an allelic series)"
CGGGCGGA,binding signal,NKX2-6 [1],"9.09 upbm affinity estimate (log intensity, higher = more binding, comparable within an allelic series)"
ACCGGTGG,binding signal,NKX2-6 [1],"9.26 upbm affinity estimate (log intensity, higher = more binding, comparable within an allelic series)"
CACTTGTC,binding signal,NKX2-6 [1],"11.4 upbm affinity estimate (log intensity, higher = more binding, comparable within an allelic series)"
CACAGGCG,binding signal,NKX2-6 [1],"9.43 upbm affinity estimate (log intensity, higher = more binding, comparable within an allelic series)"
AAAAAGTG,binding signal,NKX2-6 [1],"11.2 upbm affinity estimate (log intensity, higher = more binding, comparable within an allelic series)"
GTAAGTAC,binding signal,NKX2-6 [1],"11.7 upbm affinity estimate (log intensity, higher = more binding, comparable within an allelic series)"
GGGGCCAC,binding signal,NKX2-6 [1],"9.87 upbm affinity estimate (log intensity, higher = more binding, comparable within an allelic series)"
CACCCCGC,binding signal,NKX2-6 [1],"9.31 upbm affinity estimate (log intensity, higher = more binding, comparable within an allelic series)"
GGGCCACC,binding signal,NKX2-6 [1],"9.52 upbm affinity estimate (log intensity, higher = more binding, comparable within an allelic series)"
AAGCCCCC,binding signal,NKX2-6 [1],"9.33 upbm affinity estimate (log intensity, higher = more binding, comparable within an allelic series)"
AACGGGAC,binding signal,NKX2-6 [1],"9.62 upbm affinity estimate (log intensity, higher = more binding, comparable within an allelic series)"
AAGAGTAG,binding signal,NKX2-6 [1],"10.8 upbm affinity estimate (log intensity, higher = more binding, comparable within an allelic series)"
ACCCGGCA,binding signal,NKX2-6 [1],"9.55 upbm affinity estimate (log intensity, higher = more binding, comparable within an allelic series)"
GGCGGGAC,binding signal,NKX2-6 [1],"9.37 upbm affinity estimate (log intensity, higher = more binding, comparable within an allelic series)"
ACAGGGGG,binding signal,NKX2-6 [1],"9.27 upbm affinity estimate (log intensity, higher = more binding, comparable within an allelic series)"
CCCCAACC,binding signal,NKX2-6 [1],"9.37 upbm affinity estimate (log intensity, higher = more binding, comparable within an allelic series)"
AAACGGCC,binding signal,NKX2-6 [1],"9.82 upbm affinity estimate (log intensity, higher = more binding, comparable within an allelic series)"
CTGACCCC,binding signal,NKX2-6 [1],"9.6 upbm affinity estimate (log intensity, higher = more binding, comparable within an allelic series)"
CCCCCATC,binding signal,NKX2-6 [1],"9.53 upbm affinity estimate (log intensity, higher = more binding, comparable within an allelic series)"
ATACTTTG,binding signal,NKX2-6 [1],"10.7 upbm affinity estimate (log intensity, higher = more binding, comparable within an allelic series)"
CCCGCCAG,binding signal,NKX2-6 [1],"9.62 upbm affinity estimate (log intensity, higher = more binding, comparable within an allelic series)"
ACCCTTAT,binding signal,HOXC9 [2],"10.8 upbm affinity estimate (log intensity, higher = more binding, comparable within an allelic series)"
same,binding signal,MSX2 [3],"10.8 upbm affinity estimate (log intensity, higher = more binding, comparable within an allelic series)"
same,binding signal,HOXC9 [4],"10.2 upbm affinity estimate (log intensity, higher = more binding, comparable within an allelic series)"
same,binding signal,MSX2 [5],"10.7 upbm affinity estimate (log intensity, higher = more binding, comparable within an allelic series)"
AAAGTGCA,binding signal,NKX2-6 [1],"11.2 upbm affinity estimate (log intensity, higher = more binding, comparable within an allelic series)"
same,binding signal,NKX2-6 [6],"12.2 upbm affinity estimate (log intensity, higher = more binding, comparable within an allelic series)"
same,binding signal,NKX2-6 [7],"10.1 upbm affinity estimate (log intensity, higher = more binding, comparable within an allelic series)"
GATGATTA,binding signal,MSX2 [8],"11.1 upbm affinity estimate (log intensity, higher = more binding, comparable within an allelic series)"
AAGGCCCA,binding signal,NKX2-6 [1],"9.71 upbm affinity estimate (log intensity, higher = more binding, comparable within an allelic series)"
same,binding signal,NKX3-2 [9],"10.7 upbm affinity estimate (log intensity, higher = more binding, comparable within an allelic series)"
same,binding signal,NKX3-2 [10],"10.7 upbm affinity estimate (log intensity, higher = more binding, comparable within an allelic series)"
GTCGATAA,binding signal,HOXC9 [2],"10.9 upbm affinity estimate (log intensity, higher = more binding, comparable within an allelic series)"
same,binding signal,PROP1 [11],"8.04 upbm affinity estimate (log intensity, higher = more binding, comparable within an allelic series)"
same,binding signal,HOXC9 [4],"10.3 upbm affinity estimate (log intensity, higher = more binding, comparable within an allelic series)"
ATGAGAAT,binding signal,HOXC9 [2],"10.8 upbm affinity estimate (log intensity, higher = more binding, comparable within an allelic series)"
same,binding signal,HOXA4,"11.2 upbm affinity estimate (log intensity, higher = more binding, comparable within an allelic series)"
AAGTGGGG,binding signal,NKX2-6 [1],"11.7 upbm affinity estimate (log intensity, higher = more binding, comparable within an allelic series)"
same,binding signal,NKX3-2 [9],"12.7 upbm affinity estimate (log intensity, higher = more binding, comparable within an allelic series)"
same,binding signal,NKX3-2 [10],"12.8 upbm affinity estimate (log intensity, higher = more binding, comparable within an allelic series)"
AACTAATC,binding signal,CRX,"12.7 upbm affinity estimate (log intensity, higher = more binding, comparable within an allelic series)"
CACAGGCC,binding signal,NKX2-6 [1],"9.58 upbm affinity estimate (log intensity, higher = more binding, comparable within an allelic series)"
same,binding signal,PROP1 [11],"6.73 upbm affinity estimate (log intensity, higher = more binding, comparable within an allelic series)"
same,binding signal,PROP1 [12],"6.9 upbm affinity estimate (log intensity, higher = more binding, comparable within an allelic series)"
same,binding signal,PROP1 [13],"6.72 upbm affinity estimate (log intensity, higher = more binding, comparable within an allelic series)"
AAAGTGGT,binding signal,NKX2-6 [1],"11.7 upbm affinity estimate (log intensity, higher = more binding, comparable within an allelic series)"
same,binding signal,NKX3-2 [9],"12.7 upbm affinity estimate (log intensity, higher = more binding, comparable within an allelic series)"
same,binding signal,NKX3-2 [10],"12.8 upbm affinity estimate (log intensity, higher = more binding, comparable within an allelic series)"
ACCTGGTG,binding signal,NKX2-6 [1],"9.61 upbm affinity estimate (log intensity, higher = more binding, comparable within an allelic series)"
same,binding signal,PROP1 [11],"6.8 upbm affinity estimate (log intensity, higher = more binding, comparable within an allelic series)"
same,binding signal,PROP1 [12],"6.74 upbm affinity estimate (log intensity, higher = more binding, comparable within an allelic series)"
same,binding signal,PROP1 [13],"6.77 upbm affinity estimate (log intensity, higher = more binding, comparable within an allelic series)"
